PubChem BioAssay (EPA / NIEHS)
Several values for one entry are separate records, joined by “and”; a condition that tells them apart may be missing. Identical values can stand only once. Activity calls are given as the source filed them. How the source made its calls: active means hit-call score of the fitted dose curve at least 0.9, where 1 is the maximum; inactive means score below 0.9.

Legend:
[1] = read-out: Tissue plasminogen activator (tPA), PLAT (gene 5327); assay: BSK_BE3C_tPA: BioMAP Diversity Plus: BE3C Assay for Tissue plasminogen activator (tPA) Biomarker Activity (AID 2283041); conditions: primary human bronchial epithelial cells; actives raise or lower the signal
Procedure, shortened: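 Gain- or loss-of-signal in tPA, measured by ELISA, derived by bidirectional fitting against DMSO. Cells: human primary bronchial epithelial; read at 24 h after chemical dosing.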

[2] = read-out: Interleukin-8 (IL8), CXCL8 (gene 3576); assay: BSK_CASM3C_IL8: BioMAP Diversity Plus: CASM3C Assay for Interleukin-8 (IL8) Biomarker Activity (AID 2283042); conditions: primary human coronary artery smooth muscle cells; actives raise or lower the signal;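 further: IL-8 protein level quantified by ELISA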
[3] = read-out: Human Leukocyte Antigen - DR isotype (HLADR), HLA-DRA (gene 3122); assay: BSK_CASM3C_HLADR: BioMAP Diversity Plus: CASM3C Assay for Human Leukocyte Antigen - DR isotype (HLADR) Biomarker Activity (AID 2283043); conditions: primary human coronary artery smooth muscle cells; actives raise or lower the signal;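 further: cell-surface HLA-DR protein level quantified by ELISA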
[4] = read-out: Macrophage colony-stimulating factor (MCSF), CSF1 (gene 1435); assay: BSK_CASM3C_MCSF: BioMAP Diversity Plus: CASM3C Assay for Macrophage colony-stimulating factor (MCSF) Biomarker Activity (AID 2283044); conditions: primary human coronary artery smooth muscle cells; actives raise or lower the signal;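 further: M-CSF protein amount quantified by ELISA after 24 h exposure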
[5] = read-out: Low-density lipoprotein receptor (LDLR), LDLR (gene 3949); assay: BSK_CASM3C_LDLR: BioMAP Diversity Plus: CASM3C Assay for Low-density lipoprotein receptor (LDLR) Biomarker Activity (AID 2283045); conditions: primary human coronary artery smooth muscle cells; actives raise or lower the signal;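 further: LDLR protein level on the cell surface quantified by ELISA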
[6] = read-out: Monocyte Chemoattractant Protein-1 (MCP1), CCL2 (gene 6347); assay: BSK_CASM3C_MCP1: BioMAP Diversity Plus: CASM3C Assay for Monocyte Chemoattractant Protein-1 (MCP1) Biomarker Activity (AID 2283046); conditions: primary human coronary artery smooth muscle cells; actives raise or lower the signal;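 further: MCP-1 level quantified by ELISA 24 h after dosing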
[7] = BSK_CASM3C_Proliferation: Cell Proliferation Assessment in the BioMAP Diversity Plus: CASM3C Assay (AID 2283047); conditions: primary human coronary artery smooth muscle cells;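 further: sulforhodamine B total protein stain as relative cell number at 560 nm; sub-confluent cells exposed 48 h before staining; fitted both ways against DMSO so gain or loss of cell number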
[8] = read-out: Monokine induced gamma interferon (MIG), CXCL9 (gene 4283); assay: BSK_CASM3C_MIG: BioMAP Diversity Plus: CASM3C Assay for Monokine induced gamma interferon (MIG) Biomarker Activity (AID 2283048); conditions: primary human coronary artery smooth muscle cells; actives raise or lower the signal;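 further: MIG protein level measured by ELISA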
[9] = read-out: serum amyloid A (SAA), SAA1 (gene 6288); assay: BSK_CASM3C_SAA: BioMAP Diversity Plus: CASM3C Assay for serum amyloid A (SAA) Biomarker Activity (AID 2283049); conditions: primary human coronary artery smooth muscle cells; actives raise or lower the signal;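 further: SAA protein level quantified by ELISA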
[10] = BSK_CASM3C_SRB: Viability Assessment in the BioMAP Diversity Plus: CASM3C Assay (AID 2283050); conditions: primary human coronary artery smooth muscle cells;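 further: total protein by SRB staining as cytotoxicity measure in parallel cultures; cells exposed to compound for 24 h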

Measured: AC50

CCOC(=O)CCCCCCCCC(=O)OCC
inactive: all assays above

CCCO[Si](OCCC)(OCCC)OCCC
inactive: all assays above

C#C[C@]1(O)CC[C@H]2[C@@H]3CCc4cc(O)ccc4[C@H]3CC[C@@]21C
active: [5] 29.2 µM | [6] 2.14 µM | [7] 7.37 µM | [9] 0.935 µM
inactive: all other assays above

C=CC(=O)OCC(CO)(COC(=O)C=C)COC(=O)C=C
active: [2] 1.25 µM | [3] 0.567 µM | [4] 1.07 µM | [5] 1.31 µM | [6] 0.792 µM | [7] 0.302 µM | [8] 1.24 µM | [9] 5.46 µM | [10] 1.61 µM
inactive: [1]

C=C1CC/C=C(\C)CC[C@@H]2[C@@H]1CC2(C)C
active: [10] 33.2 µM
inactive: all other assays above

NC(=O)c1c(Cl)cccc1Cl
inactive: all assays above

COC(=O)c1ccc(C(=O)OC)cc1
inactive: all assays above

c1ccc(Sc2ccccc2)cc1
active: [1] 20 µM | [3] 20 µM | [4] 14.9 µM | [9] 20 µM | [10] 29.8 µM
inactive: [2] | [5] | [6] | [7] | [8]

C=C(F)C(=O)OC(C(F)(F)F)C(F)(F)F
inactive: all assays above

O=C1OC2(c3ccc(O)cc3Oc3cc(O)ccc32)c2ccccc21
inactive: all assays above

C=C(C)C(=O)OCCC(F)(F)C(F)(F)C(F)(F)C(F)(F)C(F)(F)C(F)(F)C(F)(F)C(F)(F)F
inactive: all assays above

CC(=O)c1ccc(C)cc1
inactive: all assays above

CCn1cc(C(=O)O)c(=O)c2ccc(C)nc21
inactive: all assays above

CC/C(=C(\c1ccccc1)c1ccc(OCCN(C)C)cc1)c1ccccc1
active: [1] 7.72 µM and 14 µM | [2] 30.9 µM and 15.7 µM | [3] 28.8 µM and 9.17 µM | [4] 21 µM and 15.7 µM | [5] 31.8 µM and 34.2 µM | [6] 27.4 µM and 25.9 µM | [7] 12.7 µM and 6.94 µM | [8] 31.5 µM and 32 µM | [9] 28.1 µM and 11.7 µM | [10] 27.2 µM and 16.9 µM

O=C(c1ccc(OCCN2CCCCC2)cc1)c1c(-c2ccc(O)cc2)sc2cc(O)ccc12
active: [1] 20 µM | [3] 26.1 µM | [5] 6.83 µM | [7] 23 µM | [10] 34.4 µM
inactive: [2] | [6] | [8] | [9]

CC(C)CCCC(C)(C)O
inactive: all assays above

O=S(=O)(O)C(F)(F)C(F)(F)OC(F)(F)C(F)(F)F
active: [9] 44.9 µM and 20 µM
inactive: all other assays above

CC(C)(CO)CO
inactive: all assays above

COc1ccccc1NC(=O)CC(C)=O
inactive: all assays above

CCCCOCCOCCO
inactive: all assays above

OCCN1CCOCC1
inactive: all assays above

c1ccc(OCCOc2ccccc2)cc1
inactive: all assays above
